Experimental findings from PubChem BioAssay (NCI) are described below.

SMILES strings stand for the structures. Compounds without any hit were thinned out: in the full panel of roughly 79,000, 15% have a hit. Unmarked numbers belong to inactive results. Activity calls are given as the source filed them. No stated cut-off is given here; in the data, active means growth inhibition above about 70%; inactive means the rest.

The first assay in a line: NCI Yeast Anticancer Drug Screen. Data for the sgs1 mgt1 strain (AID 161).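 Further: 0% = growth of cultures given vehicle only.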 Particulars: S. cerevisiae sgs1 mgt1 strain, at 5.0 µM (retest, dose inferred, filed as 0.5), stronger effect = higher value. The method in brief:
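This yeast growth screen uses a strain with defined DNA-repair lesions; compound-treated growth is compared with vehicle-treated growth.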
Turning to `O=C(Cl)c1ccc(N=Nc2ccccc2)cc1`, the growth inhibition is -1%.

For `O=[N+]([O-])c1ccccc1N=Nc1c(O)[nH]c2ccc(S(=O)(=O)O)cc12`, the growth inhibition was 68%.

As to `Cc1ccccc1N=NC(C(=O)c1ccccc1)C(=O)c1ccccc1`, the growth inhibition is 15%.

For `CCCCC(CC)(COC(C)=O)COC(C)=O`, the growth inhibition is 3%.

Turning to `NCCOB(c1ccccc1)c1ccccc1`, the growth inhibition was 3%.

Consider `O=C(Nc1ccccc1C(=O)O)c1ccccc1`, for which the growth inhibition was -5%.

For `O=[N+]([O-])c1ccc(Sc2c3ccccc3nc3ccccc23)nc1`, the growth inhibition is 62%.

Turning to `Cc1oc2c(c1C(=O)c1ccccc1)C(=O)c1ccccc1C2=O`, the growth inhibition was 31%.

Turning to `OC1(c2ccccc2)CCN(c2c3ccccc3nc3ccccc23)CC1`, the growth inhibition is 6%.

Staying with this assay, now noted: S. cerevisiae sgs1 mgt1 strain, at 50.0 µM (retest, dose inferred, filed as 5.0), stronger effect = higher value.
Consider `COc1ccc(C(=O)[O][Sn]([c]2ccccc2)([c]2ccccc2)[c]2ccccc2)c(OC)c1OC`, for which the growth inhibition was 99% (active).

Consider `CCC(CC)C1(C(=O)OCCN(CC)CC)CCCCC1`, for which the growth inhibition is 20%.

As to `O=C1OC(=O)C2C1C1C(c3ccccc3)=C(c3ccccc3)C2(O)C2C(=O)OC(=O)C12` (centres undefined), the growth inhibition is 16%.

`C/C(=C/CC1CCC2C3=CCC4CC(O)CCC4(C)C3CCC12C)C(C)C(C)C` (centres undefined): the growth inhibition is 66%.

For `CCC1(CC(=O)O)OCCc2c1[nH]c1c(C)c(Cl)ccc21` (centres undefined), the growth inhibition is 97% (active).

For the molecule `CN(C)CCCSc1c2ccccc2nc2cccc([N+](=O)[O-])c12`, the growth inhibition was -3%.

In the case of `CC1OC(OP(=O)(OCc2ccccc2)OCc2ccccc2)C(OC(=O)c2ccccc2)C(OC(=O)c2ccccc2)C1I` (centres undefined), the growth inhibition was 96% (active).

As to `C#CC(CC(C)CC(C)(C)C)NC` (centres undefined), the growth inhibition was 97% (active).

As for `N#CCCN(CCC#N)Cc1cc(-c2ccccc2)ccc1O`, the growth inhibition is 59%.

Turning to `Cc1ccc(NC(=O)CCCC(=O)C(C#N)c2ccccc2C)cc1C` (centres undefined), the growth inhibition was -19%.

Take `C[C@H]1CC[C@@H]2[C@@H](C)[C@H]3[C@H](C[C@H]4[C@@H]5CC=C6C[C@@H](O)CC[C@]6(C)[C@H]5CC[C@]34C)N2C1`: the growth inhibition was 99% (active).

For `Cc1nc(-c2ccc(N=Cc3ccc(N(CCOS(C)(=O)=O)CCOS(C)(=O)=O)cc3)cc2)cs1`, the growth inhibition is 17%.

For `COc1ccc2nc3cccc([N+](=O)[O-])c3c(NCCO)c2c1`, the growth inhibition is 96% (active).

`Oc1ccc(C2CCCCC2)cc1`: the growth inhibition was 54%.

In the case of `CCCCCc1cc(Cl)cc(Cl)c1O`, the growth inhibition is 26%.

Turning to `C=C1C(=O)OC2/C=C(\C(=O)O)CC/C=C(\C)CC(OC(=O)/C=C(\C)CC)C12` (centres undefined), the growth inhibition was 79% (active).

As for `O/N=C(/Cc1nc2cc(Cl)c(Cl)cc2nc1C/C(=N/O)c1ccncc1)c1ccncc1`, the growth inhibition is 55%.

For the molecule `Cc1cc(NC(=S)SCc2ccc3c(c2)OCO3)ccc1Br`, the growth inhibition is 98% (active).

With `CN1C(=O)OC(C)(c2ccccc2)C1=O` (centres undefined), the growth inhibition was 0%.

On to `O=C1c2ccccc2C(=O)c2c1cccc2[N+](=O)[O-]`, for which the growth inhibition is 88% (active).

As to `O=[N+]([O-])c1ccccc1Oc1ccc([N+](=O)[O-])c(C(F)(F)F)c1`, the growth inhibition was -24%.

As for `Cc1ccc(O)c(N=Nc2ccc(Cl)cc2)c1`, the growth inhibition was 17%.

Regarding `CC(C)Cc1cc2c(cc1O)CCC1C2CC[C@@]2(C)C1CC[C@@H]2O` (some centres undefined), the growth inhibition is 97% (active).

On to `CCOC(=O)CC1(C)C(=O)CCCC1=O`, for which the growth inhibition is 0%.

For the molecule `OC(c1cc(-c2ccc(Cl)cc2Cl)nc2ccccc12)C1CCCCN1` (centres undefined), the growth inhibition is 99% (active).

Turning to `COc1ccc(N=Cc2cc(Br)cc(Br)c2O)cc1.COc1ccc(N=Cc2cc(Br)cc(Br)c2O)cc1.[Co]`, the growth inhibition is 85% (active).

Consider `Cc1ccc[n+](CC(=O)C2CCC3C4CC=C5CC(O)CCC5(C)C4CCC23C)c1` (centres undefined), for which the growth inhibition is 64%.

For the molecule `CN(C)CC(C)(C)C(/C=C/c1ccccc1)=N\Nc1ccccc1`, the growth inhibition is 72% (active).

In the case of `COC1(OC)C2(Cl)C(Cl)=C(Cl)C1(Cl)C1C2C2CC1(C(=O)O)c1ccccc12` (centres undefined), the growth inhibition was 17%.

For `NC(N)=N/N=C(\c1ccc(F)cc1)c1ccc(C(F)(F)F)cc1`, the growth inhibition is 99% (active).

On to `O=C1CC(c2ccccc2Cl)C(c2ccccc2Cl)C1` (centres undefined), for which the growth inhibition is 96% (active).

As for `O=C(Cl)c1ccc(N=Nc2ccccc2)cc1`, the growth inhibition was 14%.

As to `O=[N+]([O-])c1ccccc1N=Nc1c(O)[nH]c2ccc(S(=O)(=O)O)cc12`, the growth inhibition was 93% (active).

Regarding `Cc1ccccc1N=NC(C(=O)c1ccccc1)C(=O)c1ccccc1`, the growth inhibition is 93% (active).

On to `CCCCC(CC)(COC(C)=O)COC(C)=O`, for which the growth inhibition was -1%.

For the molecule `NCCOB(c1ccccc1)c1ccccc1`, the growth inhibition was 99% (active).

In the case of `O=C(Nc1ccccc1C(=O)O)c1ccccc1`, the growth inhibition was -22%.

For the molecule `O=[N+]([O-])c1ccc(Sc2c3ccccc3nc3ccccc23)nc1`, the growth inhibition is 99% (active).

As to `Cc1oc2c(c1C(=O)c1ccccc1)C(=O)c1ccccc1C2=O`, the growth inhibition is 99% (active).

As for `OC1(c2ccccc2)CCN(c2c3ccccc3nc3ccccc23)CC1`, the growth inhibition was 75% (active).

Still in this assay, the particulars now being: S. cerevisiae sgs1 mgt1 strain, at 50.0 µM, stronger effect = higher value.
`COc1ccc(C(=O)[O][Sn]([c]2ccccc2)([c]2ccccc2)[c]2ccccc2)c(OC)c1OC`: the growth inhibition is 98.8% (active).

As to `CCC(CC)C1(C(=O)OCCN(CC)CC)CCCCC1`, the growth inhibition is 45%.

As for `O=C1OC(=O)C2C1C1C(c3ccccc3)=C(c3ccccc3)C2(O)C2C(=O)OC(=O)C12` (centres undefined), the growth inhibition was 69.7%.

Take `C/C(=C/CC1CCC2C3=CCC4CC(O)CCC4(C)C3CCC12C)C(C)C(C)C` (centres undefined): the growth inhibition was 59.1%.

For `CCC1(CC(=O)O)OCCc2c1[nH]c1c(C)c(Cl)ccc21` (centres undefined), the growth inhibition was 97.8% (active).

Turning to `CN(C)CCCSc1c2ccccc2nc2cccc([N+](=O)[O-])c12`, the growth inhibition was 7.5%.

On to `CC1OC(OP(=O)(OCc2ccccc2)OCc2ccccc2)C(OC(=O)c2ccccc2)C(OC(=O)c2ccccc2)C1I` (centres undefined), for which the growth inhibition was 90.1% (active).

As to `C#CC(CC(C)CC(C)(C)C)NC` (centres undefined), the growth inhibition was 96.8% (active).

With `N#CCCN(CCC#N)Cc1cc(-c2ccccc2)ccc1O`, the growth inhibition was 59.5%.

Turning to `Cc1ccc(NC(=O)CCCC(=O)C(C#N)c2ccccc2C)cc1C` (centres undefined), the growth inhibition is 10.6%.

Consider `C[C@H]1CC[C@@H]2[C@@H](C)[C@H]3[C@H](C[C@H]4[C@@H]5CC=C6C[C@@H](O)CC[C@]6(C)[C@H]5CC[C@]34C)N2C1`, for which the growth inhibition was 93.2% (active).

For `Cc1nc(-c2ccc(N=Cc3ccc(N(CCOS(C)(=O)=O)CCOS(C)(=O)=O)cc3)cc2)cs1`, the growth inhibition is 21.1%.

Take `COc1ccc2nc3cccc([N+](=O)[O-])c3c(NCCO)c2c1`: the growth inhibition was 87.8% (active).

Take `Oc1ccc(C2CCCCC2)cc1`: the growth inhibition is 95.3% (active).

Consider `CCCCCc1cc(Cl)cc(Cl)c1O`, for which the growth inhibition was 67.5%.

Regarding `C=C1C(=O)OC2/C=C(\C(=O)O)CC/C=C(\C)CC(OC(=O)/C=C(\C)CC)C12` (centres undefined), the growth inhibition was 77.1% (active).

As to `O/N=C(/Cc1nc2cc(Cl)c(Cl)cc2nc1C/C(=N/O)c1ccncc1)c1ccncc1`, the growth inhibition was 79% (active).

As to `Cc1cc(NC(=S)SCc2ccc3c(c2)OCO3)ccc1Br`, the growth inhibition was 91.2% (active).

Regarding `CN1C(=O)OC(C)(c2ccccc2)C1=O` (centres undefined), the growth inhibition is -13.6%.

With `O=C1c2ccccc2C(=O)c2c1cccc2[N+](=O)[O-]`, the growth inhibition is 86% (active).

In the case of `O=[N+]([O-])c1ccccc1Oc1ccc([N+](=O)[O-])c(C(F)(F)F)c1`, the growth inhibition is 92.5% (active).

With `Cc1ccc(O)c(N=Nc2ccc(Cl)cc2)c1`, the growth inhibition was -20.8%.

Take `CC(C)Cc1cc2c(cc1O)CCC1C2CC[C@@]2(C)C1CC[C@@H]2O` (some centres undefined): the growth inhibition was 86.5% (active).

As to `CCOC(=O)CC1(C)C(=O)CCCC1=O`, the growth inhibition is 3.65%.

Consider `OC(c1cc(-c2ccc(Cl)cc2Cl)nc2ccccc12)C1CCCCN1` (centres undefined), for which the growth inhibition was 99.1% (active).

In the case of `COc1ccc(N=Cc2cc(Br)cc(Br)c2O)cc1.COc1ccc(N=Cc2cc(Br)cc(Br)c2O)cc1.[Co]`, the growth inhibition is 90.6% (active).

On to `Cc1ccc[n+](CC(=O)C2CCC3C4CC=C5CC(O)CCC5(C)C4CCC23C)c1` (centres undefined), for which the growth inhibition is 98.8% (active).

For the molecule `CN(C)CC(C)(C)C(/C=C/c1ccccc1)=N\Nc1ccccc1`, the growth inhibition is 97.8% (active).

With `COC1(OC)C2(Cl)C(Cl)=C(Cl)C1(Cl)C1C2C2CC1(C(=O)O)c1ccccc12` (centres undefined), the growth inhibition is 93% (active).

Regarding `NC(N)=N/N=C(\c1ccc(F)cc1)c1ccc(C(F)(F)F)cc1`, the growth inhibition is 80.5% (active).

With `O=C1CC(c2ccccc2Cl)C(c2ccccc2Cl)C1` (centres undefined), the growth inhibition was 96.7% (active).

As for `O=C(Cl)c1ccc(N=Nc2ccccc2)cc1`, the growth inhibition was 47.5%.

Take `O=[N+]([O-])c1ccccc1N=Nc1c(O)[nH]c2ccc(S(=O)(=O)O)cc12`: the growth inhibition is 95.9% (active).

Consider `Cc1ccccc1N=NC(C(=O)c1ccccc1)C(=O)c1ccccc1`, for which the growth inhibition was 92.2% (active).

For the molecule `CCCCC(CC)(COC(C)=O)COC(C)=O`, the growth inhibition was 2.6%.

Consider `NCCOB(c1ccccc1)c1ccccc1`, for which the growth inhibition is 50.5%.

On to `O=C(Nc1ccccc1C(=O)O)c1ccccc1`, for which the growth inhibition is 79.7% (active).

In the case of `O=[N+]([O-])c1ccc(Sc2c3ccccc3nc3ccccc23)nc1`, the growth inhibition is 97.7% (active).

In the case of `Cc1oc2c(c1C(=O)c1ccccc1)C(=O)c1ccccc1C2=O`, the growth inhibition is 93.2% (active).

`OC1(c2ccccc2)CCN(c2c3ccccc3nc3ccccc23)CC1`: the growth inhibition was 97.6% (active).
